Four compounds from PubChem BioAssay (NCI) can be followed below.

This is part of a sample that, as a whole, favours compounds with a hit. Of some 83,000 tested, about 20% had one in any assay.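 Method: cells in 96-well plates; compound added at one concentration; 48 h incubation; percent growth measured; values under 10 scored active.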 A number with no mark means an inactive call. The source made the active and inactive calls.

Some test systems named below: NCI-H23 lung; HOP-92 NSCLC; MOLT-4 leukemia; SR leukemia; RPMI-8226 leukemia; IGROV1 ovarian; T-47D breast; MDA-MB-435 melanoma; HCC-2998 colon; NCI-H522 lung; MDA-MB-231 breast; LOX IMVI melanoma; A498 renal; HS 578T breast; SW-620 colon; HCT-116 colon; KM12 colon; COLO 205 colon; PC-3 prostate; NCI-H322M lung.
Holding throughout (test): NCI-60 one-dose screen, 48 h (100 = growth as untreated, 0 = no growth, -100 = all killed)
Holding throughout (conditions): 10 µM

For the compound `O=C(NC([Se])=NC1CCCCC1)c1ccccc1`, the growth with NCI-H23 lung was 19%; in the experiment with HOP-92 NSCLC, 112%; with MOLT-4 leukemia it was 57.4%; in the experiment with SR leukemia, 51.4%; in the experiment on RPMI-8226 leukemia, 56.2%; with IGROV1 ovarian, 13.6%. Besides, the growth in the experiment on T-47D breast is 46%; in the experiment with MDA-MB-435 melanoma, 42.4%; in the experiment with HCC-2998 colon, 62.8%.
With `CC[C@]12C=CCN3CC[C@@]4(c5ccc(OC)cc5N(C)[C@H]4[C@@](O)(C(=O)OC)[C@@H]1OC(=O)CCCC[P+](C1CCCCC1)(C1CCCCC1)C1CCCCC1)[C@@H]32`, the growth is -9.66% (active) with NCI-H23 lung; -71.8% (active) in the experiment with NCI-H522 lung; -92.8% (active) in the experiment on MDA-MB-231 breast; -96.1% (active) with LOX IMVI melanoma; -0.0449% (active) in the experiment with A498 renal; -5.16% (active) in the experiment on MOLT-4 leukemia. The growth in the experiment with SR leukemia is 19.5%; in the experiment on HS 578T breast, -35% (active); in the experiment with MDA-MB-435 melanoma, -90.5% (active); with SW-620 colon, 2.08% (active); in the experiment with HCT-116 colon, 4.69% (active); with HCC-2998 colon, -87.8% (active). Further, in the experiment on KM12 colon, the growth is -71.1% (active).
Consider `O=C(/C=C/c1ccc(Cl)cc1)c1nc2ccccc2n1Cc1ccc(F)cc1`, for which the growth in the experiment on NCI-H23 lung is 33.4%; in the experiment with HOP-92 NSCLC, 16.7%; with COLO 205 colon, 71.9%; in the experiment on PC-3 prostate, 19.5%; in the experiment with A498 renal it was 125%; in the experiment on MOLT-4 leukemia it was -0.463% (active). Also, the growth in the experiment with SR leukemia is -8.72% (active); in the experiment with RPMI-8226 leukemia it was -20.2% (active); in the experiment on T-47D breast, 7.93% (active); with HCT-116 colon, 3.49% (active); with KM12 colon, 24.9%.
As for `C[C@H]1[C@H](OC(=O)CCC(=O)N(CCCc2cn(-c3ccc(C#N)cc3)nn2)CCNc2ccnc3cc(Cl)ccc23)O[C@@H]2OC3(C)CC[C@H]4[C@H](C)CC[C@@H]1[C@@]24OO3`, the growth is 47.3% with NCI-H23 lung; 82.9% in the experiment on NCI-H322M lung; 7.07% (active) in the experiment on HOP-92 NSCLC; 7.88% (active) with NCI-H522 lung; 62.9% in the experiment with MDA-MB-231 breast; 33.9% in the experiment on PC-3 prostate. Further, the growth in the experiment on LOX IMVI melanoma is 13.3%; in the experiment with MOLT-4 leukemia it was 4.41% (active); with SR leukemia, -14.5% (active); in the experiment with RPMI-8226 leukemia, 27%; with MDA-MB-435 melanoma, 28.8%; with SW-620 colon, 18.2%.
